Conditions in all cases: mRNA level, 48 h; actives raise or lower the signal
Read-out in experiment [1]: Bcl-2 (BAD) gene, BAD (gene 572)
The experiment can be described thus: LTEA_HepaRG_BAD: Life Technologies and Expression Analysis (LTEA) Assay for Bcl-2 (BAD) gene using HepaRG (AID 2283469). Put shortly: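 BAD transcript change, measured by qRT-PCR against three housekeeping genes and fitted in both directions relative to 0.5% DMSO, after 48 h chemical treatment of human HepaRG liver cells at concentrations up to 100 uM.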

Read-out in experiment [2]: Bcl-2 (BAX) gene, BAX (gene 581)
The experiment can be described thus: LTEA_HepaRG_BAX: Life Technologies and Expression Analysis (LTEA) Assay for Bcl-2 (BAX) gene using HepaRG (AID 2283470). In outline: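 Concentration-response endpoint fitted in both directions relative to 0.5% DMSO vehicle. Human HepaRG cultures receive test chemicals for 48 h at up to 100 uM; BAX mRNA is quantified by qRT-PCR against housekeeping genes.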

Read-out in experiment [3]: adenosine kinase (ADK) gene, ADK (gene 132)
Nature of the experiment: LTEA_HepaRG_ADK: Life Technologies and Expression Analysis (LTEA) Assay for adenosine kinase (ADK) gene using HepaRG (AID 2283471). Put shortly: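 Differentiated HepaRG cells dosed 48 h in serum-free induction medium, 0.5% DMSO vehicle, eight half-log concentrations from 100 uM, in duplicate. ADK mRNA by TaqMan qRT-PCR normalised to ACTB, GAPDH, POLR2A; bidirectional fit versus DMSO.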

Read-out in experiment [4]: Alpha-fetoprotein (AFP) gene, AFP (gene 174)
The experiment can be described thus: LTEA_HepaRG_AFP: Life Technologies and Expression Analysis (LTEA) Assay for Alpha-fetoprotein (AFP) gene using HepaRG (AID 2283472).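 For AC50: AFP transcript by TaqMan qRT-PCR normalized to ACTB GAPDH and POLR2A.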 In outline:
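After a 48 h plating period, cells are moved to serum-free induction medium and dosed in duplicate (100 uM maximum, half-log dilutions, 0.5% DMSO) for another 48 h. Total RNA goes to TaqMan qRT-PCR; AFP signal is housekeeping-normalized.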

Read-out in another experiment: BCL2L11 (gene 10018)
Nature of the experiment: LTEA_HepaRG_BCL2L11: Life Technologies and Expression Analysis (LTEA) Assay for Bcl-2 (BCL2L11) gene using HepaRG (AID 2283473). Put shortly: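 Cells were plated, cultured 48 h, switched to serum-free induction medium, then dosed in duplicate for 48 h at eight half-log concentrations up to 100 uM. Lysates underwent RNA isolation and TaqMan qRT-PCR; gain or loss versus DMSO was fitted.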

Read-out in experiment [5]: Apolipoprotein A-V (APOA5) gene, APOA5 (gene 116519)
The experiment can be described thus: LTEA_HepaRG_APOA5: Life Technologies and Expression Analysis (LTEA) Assay for Apolipoprotein A-V (APOA5) gene using HepaRG (AID 2283474). Put shortly:
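Human liver HepaRG cells are treated 48 h with test chemicals (100 uM top, half-log dilutions, 0.5% DMSO). APOA5 mRNA induction or loss is measured by qRT-PCR relative to vehicle.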

Read-out in experiment [6]: Apoptosis regulator Bcl-2 (Homo sapiens) (UniProt P10415)
The experiment can be described thus: LTEA_HepaRG_BCL2: Life Technologies and Expression Analysis (LTEA) Assay for Bcl-2 gene using HepaRG (AID 2283475). Put shortly:
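Expression change of BCL2 mRNA in HepaRG after 48 h dosing, quantified by TaqMan qRT-PCR against three endogenous controls. Concentration-response used eight points up to 100 uM, vehicle 0.5% DMSO.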

Read-out in experiment [7]: Bcl-2 (BID) gene, BID (gene 637)
The experiment can be described thus: LTEA_HepaRG_BID: Life Technologies and Expression Analysis (LTEA) Assay for Bcl-2 (BID) gene using HepaRG (AID 2283476). Put shortly:
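Gain or loss of BID expression is fitted relative to 0.5% DMSO vehicle. Human HepaRG liver cells received a 48 h chemical exposure over an eight-point concentration range.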

Read-out in another experiment: Caspase-3 (Homo sapiens) (UniProt P42574)
The experiment can be described thus: LTEA_HepaRG_CASP3: Life Technologies and Expression Analysis (LTEA) Assay for cysteine-aspartic acid protease (CASP3) using HepaRG (AID 2283477). In outline: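 In HepaRG liver cells dosed for 48 h at up to 100 uM (eight-point, duplicate), CASP3 expression changes are scored by qRT-PCR. Activity is fitted in both directions with 0.5% DMSO as baseline.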

Read-out in experiment [8]: Cytochrome P450 (CYP24A1), CYP24A1 (gene 1591)
Nature of the experiment: LTEA_HepaRG_CYP24A1: Life Technologies and Expression Analysis (LTEA) Assay for Cytochrome P450 (CYP24A1) using HepaRG (AID 2283478). In outline: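 Human liver HepaRG cultures receive each chemical for 48 h across an eight-point half-log series topping at 100 uM in 0.5% DMSO. Induction or suppression of CYP24A1 mRNA is scored relative to vehicle after housekeeping-gene normalization.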

Read-out in experiment [9]: cysteine-aspartic acid protease (CASP8), CASP8 (gene 841)
Nature of the experiment: LTEA_HepaRG_CASP8: Life Technologies and Expression Analysis (LTEA) Assay for cysteine-aspartic acid protease (CASP8) using HepaRG (AID 2283480). In outline:
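HepaRG, 48 h exposure, duplicate wells; 8 conc, half-log from 100 uM, 0.5% DMSO. Serum-free induction medium. CASP8 mRNA by TaqMan qRT-PCR, norm. ACTB/GAPDH/POLR2A; gain/loss fitted vs DMSO.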

Read-out in experiment [10]: Cytochrome P450 (CYP2B6), CYP2B6 (gene 1555)
Nature of the experiment: LTEA_HepaRG_CYP2B6: Life Technologies and Expression Analysis (LTEA) Assay for Cytochrome P450 (CYP2B6) using HepaRG (AID 2283481). Put shortly:
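Using 48 h treatment of HepaRG cells in serum-free induction medium, concentrations spanned half-log steps from 100 uM in 0.5% DMSO vehicle. CYP2B6 mRNA induction or loss is scored by qRT-PCR against DMSO.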

Read-out in experiment [11]: Cytochrome P450 2C19 (Homo sapiens) (UniProt P33261)
The experiment can be described thus: LTEA_HepaRG_CYP2C19: Life Technologies and Expression Analysis (LTEA) Assay for CYP2C19 using HepaRG (AID 2283482). In outline:
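Human HepaRG liver cells received test chemicals for 48 h (highest 100 uM, half-log dilutions in 0.5% DMSO). CYP2C19 mRNA induction or loss is read by multiplexed qRT-PCR and fitted in both directions versus vehicle.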

Read-out in a further experiment: CYP2C8 (gene 1558)
Nature of the experiment: LTEA_HepaRG_CYP2C8: Life Technologies and Expression Analysis (LTEA) Assay for CYP2C8 using HepaRG (AID 2283483). In outline: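 CYP2C8 mRNA induction or loss, by qRT-PCR normalized to ACTB/GAPDH/POLR2A, is read in HepaRG cells after 48 h treatment. Concentrations run from 100 uM down in half-log dilutions, with 0.5% DMSO as vehicle and baseline.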

Read-out in the next experiment: CYP2C9 (gene 1559)
Nature of the experiment: LTEA_HepaRG_CYP2C9: Life Technologies and Expression Analysis (LTEA) Assay for CYP2C9 using HepaRG (AID 2283484). In outline:
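Cells plated 48 h, switched to serum-free induction medium, then treated in duplicate for 48 h at eight concentrations (max 100 uM, 0.5% DMSO). RNA then analysed by qRT-PCR for CYP2C9; curves fitted in both directions relative to DMSO.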

Read-out in the next experiment: CYP2E1 (gene 1571)
Nature of the experiment: LTEA_HepaRG_CYP2E1: Life Technologies and Expression Analysis (LTEA) Assay for CYP2E1 using HepaRG (AID 2283485). Put shortly:
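Differentiated HepaRG cells were treated in duplicate for 48 h with chemicals in 0.5% DMSO, from 100 uM downward in half-log dilutions. RNA was then analysed by qRT-PCR for CYP2E1 induction or loss.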

Read-out in another experiment: CYP4A11 (gene 1579)
Nature of the experiment: LTEA_HepaRG_CYP4A11: Life Technologies and Expression Analysis (LTEA) Assay for CYP4A11 using HepaRG (AID 2283486). In outline: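 Readout is CYP4A11 mRNA induction or suppression (qRT-PCR, ACTB/GAPDH/POLR2A normalization) in human HepaRG cells after 48 h chemical treatment, concentrations to 100 uM in 0.5% DMSO, fitted bidirectionally against vehicle.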

Read-out in experiment [12]: Cytochrome P450 3A4 (Homo sapiens) (UniProt P08684)
Nature of the experiment: LTEA_HepaRG_CYP3A4: Life Technologies and Expression Analysis (LTEA) Assay for CYP3A4 using HepaRG (AID 2283487). Put shortly:
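Differentiated HepaRG cells in serum-free induction medium exposed in duplicate for 48 h to 8 half-log concentrations up to 100 uM in 0.5% DMSO. CYP3A4 mRNA measured by qRT-PCR normalized to ACTB, GAPDH and POLR2A; bidirectional fit versus DMSO.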

Read-out in experiment [13]: Cytochrome P450 (CYP1A2), CYP1A2 (gene 1544)
The experiment can be described thus: LTEA_HepaRG_CYP1A2: Life Technologies and Expression Analysis (LTEA) Assay for Cytochrome P450 (CYP1A2) using HepaRG (AID 2283479).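 For AC50: TaqMan qRT-PCR transcript level normalized to ACTB GAPDH and POLR2A.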 Put shortly: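 Assesses CYP1A2 mRNA in human HepaRG liver cells after 48 h chemical exposure at up to 100 uM. Values come from qRT-PCR with bidirectional curve fitting relative to DMSO.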

Active and inactive are the calls of the source. Rule for the calls: active = hit-call score of the fitted dose curve at least 0.9, where 1 is the maximum; inactive = score below 0.9.

Chain of Cytochrome P450 3A4 (Homo sapiens) (P08684 whole entry, looked up): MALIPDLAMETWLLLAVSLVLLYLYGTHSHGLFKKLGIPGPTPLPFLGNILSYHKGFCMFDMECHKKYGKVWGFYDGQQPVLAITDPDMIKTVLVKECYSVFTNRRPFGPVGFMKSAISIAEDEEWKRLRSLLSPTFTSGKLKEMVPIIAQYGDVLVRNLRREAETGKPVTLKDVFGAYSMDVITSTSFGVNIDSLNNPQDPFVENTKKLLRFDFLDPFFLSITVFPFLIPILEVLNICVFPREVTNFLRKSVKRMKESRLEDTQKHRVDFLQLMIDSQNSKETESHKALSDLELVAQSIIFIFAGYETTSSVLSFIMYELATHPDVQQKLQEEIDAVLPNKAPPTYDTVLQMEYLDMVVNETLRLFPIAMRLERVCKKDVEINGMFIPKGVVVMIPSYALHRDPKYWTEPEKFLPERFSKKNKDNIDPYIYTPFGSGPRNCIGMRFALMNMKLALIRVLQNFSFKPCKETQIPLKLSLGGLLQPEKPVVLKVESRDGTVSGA
Chain of Cytochrome P450 2C19 (Homo sapiens) (P33261 whole entry, looked up): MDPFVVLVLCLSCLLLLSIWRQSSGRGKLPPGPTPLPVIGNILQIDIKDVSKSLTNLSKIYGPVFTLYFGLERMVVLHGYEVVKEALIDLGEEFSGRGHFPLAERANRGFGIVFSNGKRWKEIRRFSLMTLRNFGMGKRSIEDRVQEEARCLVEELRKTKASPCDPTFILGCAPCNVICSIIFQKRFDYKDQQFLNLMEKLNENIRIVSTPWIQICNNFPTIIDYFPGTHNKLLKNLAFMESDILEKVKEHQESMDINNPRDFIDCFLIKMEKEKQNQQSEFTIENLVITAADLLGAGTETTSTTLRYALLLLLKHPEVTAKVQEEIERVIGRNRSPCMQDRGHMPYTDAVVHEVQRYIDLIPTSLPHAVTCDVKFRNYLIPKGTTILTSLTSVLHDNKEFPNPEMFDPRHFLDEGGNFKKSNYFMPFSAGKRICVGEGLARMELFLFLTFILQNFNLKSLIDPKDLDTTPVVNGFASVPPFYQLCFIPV
Chain of Caspase-3 (Homo sapiens) (P42574 whole entry, looked up): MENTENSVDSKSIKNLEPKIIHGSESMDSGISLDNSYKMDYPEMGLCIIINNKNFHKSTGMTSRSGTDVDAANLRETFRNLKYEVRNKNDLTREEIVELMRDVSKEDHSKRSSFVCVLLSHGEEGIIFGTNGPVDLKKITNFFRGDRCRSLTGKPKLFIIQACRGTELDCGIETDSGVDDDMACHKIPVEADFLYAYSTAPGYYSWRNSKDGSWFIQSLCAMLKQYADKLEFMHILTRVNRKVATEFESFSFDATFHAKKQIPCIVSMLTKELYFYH
Chain of Apoptosis regulator Bcl-2 (Homo sapiens) (P10415 whole entry, looked up): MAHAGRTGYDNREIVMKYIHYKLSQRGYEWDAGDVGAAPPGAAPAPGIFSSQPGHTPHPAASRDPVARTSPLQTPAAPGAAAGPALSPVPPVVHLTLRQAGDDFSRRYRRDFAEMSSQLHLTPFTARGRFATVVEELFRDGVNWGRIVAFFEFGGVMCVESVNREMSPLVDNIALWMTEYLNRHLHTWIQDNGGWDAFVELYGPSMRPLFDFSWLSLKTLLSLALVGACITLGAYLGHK

`COP(=O)(NC(C)=O)SC` (stereo not given): the call (in experiment [1]; in [2]; in experiment [3]; in experiment [4]; with BCL2L11 (gene 10018); in experiment [5]) was inactive. For the same compound, the outcome (in experiment [6]; in experiment [7]; with Caspase-3 (Homo sapiens); in [8]; in [9]; in experiment [10]) was inactive. The call (in experiment [11]; with CYP2C8 (gene 1558); in the experiment with CYP2C9 (gene 1559); with CYP2E1 (gene 1571); in the experiment with CYP4A11 (gene 1579); in [12]) was inactive.
Broadly, the AC50 is the concentration at which the activity in the assay is half-maximal. Turning to `CC[C@H](C)[C@H]1O[C@]2(C=C[C@@H]1C)C[C@@H]1C[C@@H](C/C=C(\C)[C@@H](O[C@H]3C[C@H](OC)[C@@H](O[C@H]4C[C@H](OC)[C@@H](NC)[C@H](C)O4)[C@H](C)O3)[C@@H](C)/C=C/C=C3\CO[C@@H]4[C@H](O)C(C)=C[C@@H](C(=O)O1)[C@]34O)O2`, the call (in experiment [1]; in experiment [5]; in [6]; with Caspase-3 (Homo sapiens); in [8]; in [13]) was inactive. For the same compound, the call (in [9]; with CYP2C8 (gene 1558); in the experiment with CYP2C9 (gene 1559)) was inactive. Moreover, the AC50 in experiment [2] was 50 µM (active); in [3] it was 50 µM (active); in [4], 87.7 µM (active); with BCL2L11 (gene 10018) it was 12.5 µM (active); in [7], 25 µM (active); in [10] it was 11.6 µM (active). Moreover, the half-maximal activity concentration (AC50) was 12.6 µM (active) in experiment [11], 5.32 µM (active) in the experiment with CYP2E1 (gene 1571), 11.7 µM (active) with CYP4A11 (gene 1579) and 23.1 µM (active) in [12].
Regarding `CCCCOC(=O)[C@@H](C)Oc1ccc(Oc2ccc(C#N)cc2F)cc1`, the compound was classed as inactive (in experiment [1]; in experiment [2]; in experiment [4]; with BCL2L11 (gene 10018); in experiment [5]; in [6]). In addition, the compound was classed as inactive (in [7]; with Caspase-3 (Homo sapiens); in experiment [8]; in experiment [9]; in experiment [10]; in experiment [11]). Besides, the compound was classed as inactive (with CYP2C8 (gene 1558); with CYP2C9 (gene 1559); in the experiment with CYP2E1 (gene 1571); in experiment [12]). The half-maximal activity concentration (AC50) is 38.5 µM (active) in [13] and 32.4 µM (active) in the experiment with CYP4A11 (gene 1579).
As for `CC(COc1ccc(Oc2ccccc2)cc1)Oc1ccccn1` (stereo not given), the call (in experiment [1]; in experiment [2]; in the experiment with BCL2L11 (gene 10018); in [5]; in experiment [6]; in experiment [7]) was inactive. Also, the outcome (in the experiment with Caspase-3 (Homo sapiens); in experiment [8]; in experiment [9]; in experiment [11]; with CYP2C8 (gene 1558); with CYP2C9 (gene 1559)) was inactive. The AC50 in experiment [4] is 38.9 µM (active); in experiment [13], 13.1 µM (active); in experiment [10], 3.68 µM (active); with CYP2E1 (gene 1571) it was 35.7 µM (active); in the experiment with CYP4A11 (gene 1579), 12.5 µM (active); in experiment [12] it was 11.8 µM (active).
With `CCOP(=O)(NC(C)C)Oc1ccc(SC)c(C)c1` (stereo not given), the result (in experiment [1]; in [2]; in the experiment with BCL2L11 (gene 10018); in experiment [5]; in experiment [6]; in [7]) was inactive. Also, the compound was called inactive (with Caspase-3 (Homo sapiens); in [8]; in [13]; in experiment [9]; with CYP2C8 (gene 1558); with CYP2C9 (gene 1559)). Further, the AC50 is 16.5 µM (active) in experiment [4]; 22.5 µM (active) in experiment [10]; 50 µM (active) in experiment [11]; 34.3 µM (active) with CYP2E1 (gene 1571); 22.4 µM (active) in the experiment with CYP4A11 (gene 1579).

Source of the values: PubChem BioAssay (EPA / NIEHS).
